Data from the supplement of paper PMC11741263, “Chemoproteomic Profiling of C. albicans for Characterization of Anti-fungal Kinase Inhibitors” (bioRxiv, 2025).

Compound: Cc1[nH]nc2ccc(-c3cc(OC[C@@H](N)Cc4ccccc4)cnc3-c3ccoc3)cc12
Assay: MIB bead binding, log2 fold change vs DMSO (log2 ratio); higher = less competition (weaker engagement)

UniProt Q59W62, sequence (Q59W62 whole entry): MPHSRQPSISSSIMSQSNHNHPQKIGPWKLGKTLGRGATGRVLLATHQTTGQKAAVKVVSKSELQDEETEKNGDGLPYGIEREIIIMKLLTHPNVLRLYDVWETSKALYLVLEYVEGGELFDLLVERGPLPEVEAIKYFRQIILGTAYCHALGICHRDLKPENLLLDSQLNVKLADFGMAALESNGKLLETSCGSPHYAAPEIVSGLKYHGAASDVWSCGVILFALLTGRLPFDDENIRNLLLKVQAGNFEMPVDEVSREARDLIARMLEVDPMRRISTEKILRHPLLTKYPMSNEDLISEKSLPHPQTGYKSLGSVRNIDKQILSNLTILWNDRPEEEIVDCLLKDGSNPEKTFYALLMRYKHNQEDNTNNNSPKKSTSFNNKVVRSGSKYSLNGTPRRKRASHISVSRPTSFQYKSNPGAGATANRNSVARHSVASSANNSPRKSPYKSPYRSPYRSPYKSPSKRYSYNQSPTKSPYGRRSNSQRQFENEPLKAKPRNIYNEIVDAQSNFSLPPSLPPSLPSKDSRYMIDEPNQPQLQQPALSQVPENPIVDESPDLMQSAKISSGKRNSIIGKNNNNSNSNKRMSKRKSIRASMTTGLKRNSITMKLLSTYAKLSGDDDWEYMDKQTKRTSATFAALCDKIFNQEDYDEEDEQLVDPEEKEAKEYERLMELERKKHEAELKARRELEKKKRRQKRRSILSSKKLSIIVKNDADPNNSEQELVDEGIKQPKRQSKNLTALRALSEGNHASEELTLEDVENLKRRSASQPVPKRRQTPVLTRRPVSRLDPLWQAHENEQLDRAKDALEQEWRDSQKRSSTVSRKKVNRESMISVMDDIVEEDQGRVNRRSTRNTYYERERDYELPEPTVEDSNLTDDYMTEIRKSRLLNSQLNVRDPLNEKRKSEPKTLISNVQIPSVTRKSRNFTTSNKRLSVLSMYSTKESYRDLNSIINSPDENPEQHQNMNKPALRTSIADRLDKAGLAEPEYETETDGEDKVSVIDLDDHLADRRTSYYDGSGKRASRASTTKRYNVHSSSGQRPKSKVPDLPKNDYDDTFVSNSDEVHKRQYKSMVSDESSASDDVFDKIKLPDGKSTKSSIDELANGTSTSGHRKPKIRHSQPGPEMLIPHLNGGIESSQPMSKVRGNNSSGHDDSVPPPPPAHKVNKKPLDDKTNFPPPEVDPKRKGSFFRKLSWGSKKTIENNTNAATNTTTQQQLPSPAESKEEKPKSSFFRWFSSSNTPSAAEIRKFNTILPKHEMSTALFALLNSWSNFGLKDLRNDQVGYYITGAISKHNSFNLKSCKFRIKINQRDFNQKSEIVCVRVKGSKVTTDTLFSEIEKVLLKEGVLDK
UniProt Q5AP53, sequence (Q5AP53 whole entry): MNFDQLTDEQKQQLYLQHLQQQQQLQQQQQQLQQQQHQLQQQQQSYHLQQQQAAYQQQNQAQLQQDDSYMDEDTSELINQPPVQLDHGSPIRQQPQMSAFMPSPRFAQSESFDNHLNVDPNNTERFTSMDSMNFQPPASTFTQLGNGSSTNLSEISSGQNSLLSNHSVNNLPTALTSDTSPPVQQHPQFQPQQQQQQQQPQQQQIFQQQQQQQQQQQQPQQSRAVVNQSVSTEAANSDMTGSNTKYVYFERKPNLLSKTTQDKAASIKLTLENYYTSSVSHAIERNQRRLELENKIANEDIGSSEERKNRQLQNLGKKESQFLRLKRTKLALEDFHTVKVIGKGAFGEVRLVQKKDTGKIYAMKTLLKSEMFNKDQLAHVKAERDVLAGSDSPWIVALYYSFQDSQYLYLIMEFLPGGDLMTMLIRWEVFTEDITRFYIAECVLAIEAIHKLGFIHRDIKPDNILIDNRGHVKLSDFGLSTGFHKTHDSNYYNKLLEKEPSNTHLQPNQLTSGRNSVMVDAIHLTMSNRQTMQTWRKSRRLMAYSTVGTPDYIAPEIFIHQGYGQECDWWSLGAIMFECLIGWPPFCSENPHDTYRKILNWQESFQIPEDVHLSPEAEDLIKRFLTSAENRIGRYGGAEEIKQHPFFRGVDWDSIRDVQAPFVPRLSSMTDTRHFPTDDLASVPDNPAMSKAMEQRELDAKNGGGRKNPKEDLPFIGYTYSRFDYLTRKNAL
UniProt P16066, sequence (P16066 whole entry, looked up): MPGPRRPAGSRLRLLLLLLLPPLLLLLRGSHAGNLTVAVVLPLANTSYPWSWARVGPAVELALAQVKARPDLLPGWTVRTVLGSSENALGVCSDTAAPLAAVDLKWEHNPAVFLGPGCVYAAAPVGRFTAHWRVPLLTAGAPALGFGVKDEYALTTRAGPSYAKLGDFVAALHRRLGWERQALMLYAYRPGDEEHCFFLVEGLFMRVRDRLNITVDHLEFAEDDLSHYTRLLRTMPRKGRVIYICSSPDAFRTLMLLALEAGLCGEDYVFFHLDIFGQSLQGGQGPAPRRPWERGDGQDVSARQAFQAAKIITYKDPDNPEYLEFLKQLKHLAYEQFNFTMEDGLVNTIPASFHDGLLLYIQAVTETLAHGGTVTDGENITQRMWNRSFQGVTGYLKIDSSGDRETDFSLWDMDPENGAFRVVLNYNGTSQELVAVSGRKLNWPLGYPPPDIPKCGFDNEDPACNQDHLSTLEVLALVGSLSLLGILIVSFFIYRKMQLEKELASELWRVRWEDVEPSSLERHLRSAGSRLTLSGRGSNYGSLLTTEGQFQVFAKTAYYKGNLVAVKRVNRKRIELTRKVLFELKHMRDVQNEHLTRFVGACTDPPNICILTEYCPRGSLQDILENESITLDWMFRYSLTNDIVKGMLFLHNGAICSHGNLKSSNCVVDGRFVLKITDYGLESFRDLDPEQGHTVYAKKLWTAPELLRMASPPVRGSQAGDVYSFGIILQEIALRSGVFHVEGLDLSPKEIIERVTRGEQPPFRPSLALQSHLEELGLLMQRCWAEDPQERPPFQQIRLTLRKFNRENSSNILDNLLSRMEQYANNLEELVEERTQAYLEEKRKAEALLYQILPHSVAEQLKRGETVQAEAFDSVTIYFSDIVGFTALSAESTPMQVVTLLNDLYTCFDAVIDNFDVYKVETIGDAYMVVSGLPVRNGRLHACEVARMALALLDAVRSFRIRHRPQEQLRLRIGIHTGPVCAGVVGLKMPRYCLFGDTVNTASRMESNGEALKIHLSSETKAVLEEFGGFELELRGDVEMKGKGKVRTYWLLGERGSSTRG
UniProt P43063, sequence (P43063 whole entry): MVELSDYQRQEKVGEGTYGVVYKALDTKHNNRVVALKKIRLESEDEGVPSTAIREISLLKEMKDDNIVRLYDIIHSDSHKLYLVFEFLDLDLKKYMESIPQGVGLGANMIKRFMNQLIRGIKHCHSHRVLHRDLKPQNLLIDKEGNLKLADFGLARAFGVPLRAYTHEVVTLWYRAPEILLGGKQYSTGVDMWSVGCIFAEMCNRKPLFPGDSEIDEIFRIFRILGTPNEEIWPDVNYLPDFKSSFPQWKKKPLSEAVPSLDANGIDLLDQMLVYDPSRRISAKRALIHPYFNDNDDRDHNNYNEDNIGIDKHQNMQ
UniProt O75460, sequence (O75460 whole entry, looked up): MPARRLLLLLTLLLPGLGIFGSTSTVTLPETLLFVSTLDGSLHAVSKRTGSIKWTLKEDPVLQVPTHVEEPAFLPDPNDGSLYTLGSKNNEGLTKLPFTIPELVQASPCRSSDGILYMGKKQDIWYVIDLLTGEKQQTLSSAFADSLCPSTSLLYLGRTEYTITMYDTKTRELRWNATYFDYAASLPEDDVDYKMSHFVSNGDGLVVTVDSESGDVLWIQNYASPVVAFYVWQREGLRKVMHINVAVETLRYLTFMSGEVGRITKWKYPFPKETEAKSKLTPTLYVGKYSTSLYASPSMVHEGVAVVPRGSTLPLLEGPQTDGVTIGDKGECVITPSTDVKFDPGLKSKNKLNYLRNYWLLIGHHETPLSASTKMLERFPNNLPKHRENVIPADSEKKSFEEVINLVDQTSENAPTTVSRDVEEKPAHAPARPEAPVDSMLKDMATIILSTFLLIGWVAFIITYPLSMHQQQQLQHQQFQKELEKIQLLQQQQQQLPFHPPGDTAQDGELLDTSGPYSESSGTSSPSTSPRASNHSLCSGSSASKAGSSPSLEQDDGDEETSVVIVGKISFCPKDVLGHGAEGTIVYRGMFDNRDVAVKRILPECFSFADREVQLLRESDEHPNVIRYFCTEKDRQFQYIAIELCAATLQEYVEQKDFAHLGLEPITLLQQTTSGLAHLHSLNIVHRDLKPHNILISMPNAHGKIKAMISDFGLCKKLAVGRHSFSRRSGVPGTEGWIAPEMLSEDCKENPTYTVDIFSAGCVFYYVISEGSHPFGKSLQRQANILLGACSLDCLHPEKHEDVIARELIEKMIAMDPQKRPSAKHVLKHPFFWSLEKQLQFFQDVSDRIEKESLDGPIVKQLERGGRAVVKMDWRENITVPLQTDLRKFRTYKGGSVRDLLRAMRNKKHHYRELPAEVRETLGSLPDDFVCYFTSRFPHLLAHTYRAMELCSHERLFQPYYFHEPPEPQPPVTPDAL
UniProt Q9HGY5, sequence (Q9HGY5 whole entry): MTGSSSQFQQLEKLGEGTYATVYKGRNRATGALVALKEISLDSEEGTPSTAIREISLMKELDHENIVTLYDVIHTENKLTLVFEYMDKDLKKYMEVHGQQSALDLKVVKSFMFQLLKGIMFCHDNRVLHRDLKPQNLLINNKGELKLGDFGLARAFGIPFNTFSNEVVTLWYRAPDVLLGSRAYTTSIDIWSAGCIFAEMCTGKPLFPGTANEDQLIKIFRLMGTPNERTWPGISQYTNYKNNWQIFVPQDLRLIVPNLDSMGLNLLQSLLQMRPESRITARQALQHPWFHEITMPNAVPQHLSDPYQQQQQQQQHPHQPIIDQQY

| Target | MIB bead binding (log2) (0.1 µM) | MIB bead binding (log2) (1 µM) | MIB bead binding (log2) (10 µM) |
| --- | --- | --- | --- |
| KIN2 | -0.0805 | -0.118 | -0.154 |
| RIM11 | -0.208 | -0.891 | -3.89 |
| KIN3 | 0.0483 | 0.0107 | -0.586 |
| orf19.4144 | -0.0982 | -0.112 | -2.63 |
| IKS1 | -0.323 | -0.0927 |  |
| RIM8 (UniProt Q9UW13) | -0.206 | -0.122 | -2.22 |
| CMK2 | 0.0395 | 0.585 |  |
| CAALFM_C106360WA | -0.234 | -0.165 |  |
| TOR1 | -0.226 | 0.207 | -1.59 |
| RIO2 (UniProt Q9BVS4) | -0.284 | -0.263 | -1.23 |
| CKA2 | 0.0997 | 0.026 | -1.17 |
| ENV7 | -0.351 | 0.16 | -1.89 |
| NIK1 (UniProt Q5A599) | -0.731 | 0.254 |  |
| PHO85 (UniProt Q9HGY5) | 0.238 | 0.232 | -0.87 |
| orf19.4518 | -0.0101 | -0.0109 | -0.0364 |
| orf19.3456 | -0.328 | -0.791 |  |
| AKL1 | -0.106 | -1.01 | -5.4 |
| MKK2 (UniProt P36507) | 0.148 | -0.183 | -1.11 |
| CDC7 (UniProt O00311) | -0.0168 | -0.237 |  |
| CBK1 (UniProt Q5AP53) | 0.0978 | -0.0808 | -0.759 |
| HSL1 (UniProt Q5AG71) | 0.351 | 0.197 | -0.67 |
| SNF1 (UniProt P52497) | -0.272 | -0.136 | -1.78 |
| CTK1 | -0.0626 | -0.159 |  |
| TPK2 | -0.0872 | 0.0369 | -2.41 |
| MCK1 | -0.0754 | 0.0618 | -1.02 |
| GIN4 (UniProt Q59W62) | -0.016 | -0.162 | -0.625 |
| CEK1 | -0.256 | -0.317 | -1.74 |
| HST7 | 0.106 | -0.0777 | -1.68 |

| Target | MIB bead binding (log2) (0.1 µM) | MIB bead binding (log2) (1 µM) | MIB bead binding (log2) (10 µM) |
| --- | --- | --- | --- |
| KSP1 | 0.0498 | -0.354 | -0.384 |
| IRE1 (UniProt O75460) | -0.11 | 0.0485 | -0.0877 |
| orf19.4575 | -0.428 | -0.272 | -2.61 |
| SAK1 | 0.0968 | -0.223 | -0.482 |
| RCK2 | -0.0134 | -0.109 | -0.886 |
| FPK1 | 0.0443 | -0.0445 | -0.41 |
| YAK1 | -0.229 | -0.0276 | -2.8 |
| PBS2 | -0.000679 | -0.0528 | -0.766 |
| orf19.6492 | -0.282 | -0.0346 | -3.3 |
| CDC28 (UniProt P43063) | 0.12 | 0.127 | -0.931 |
| SHA3 | -0.155 | -0.569 | -1.8 |
| HOG1 (UniProt Q92207) | 0.146 | 0.244 | -0.916 |
| MKC1 | -0.00282 | 0.0129 | -1.76 |
| NPR1 (UniProt P16066) | 0.0428 | -0.0888 | -0.75 |
| PKH3 | -0.246 | -0.128 | -0.466 |
| CKA1 | -0.241 | 0.0806 | -2.47 |
| POM1 | -0.418 | -0.345 | -2.53 |
| SSK2 | -0.564 | -0.847 | -2.24 |
| CMK1 | 0.142 | 0.154 | -0.566 |
| RTK1 | 0.0613 | 0.118 | -1.04 |
| YCK2 | -0.488 | -1.75 | -3.65 |
| CAK1 (UniProt P50613) | -0.167 | 0.067 | -2.18 |
| YPK1 | -0.0854 | -0.539 | -1.48 |
| HRR25 | -0.165 | -0.114 | -1.89 |
| Yck22 | -0.049 | -0.35 | -2.01 |
| SCH9 (UniProt Q5AHG6) | -0.2 | -0.178 | -1.05 |
| HRK1 | -0.0934 | 0.0301 | -0.517 |
